Test results from the supplement of paper PMC7411054.

Legend:
Assay in all cases: phenotypically active (imaging signature differs from DMSO and reproducible) at any of 0.3-9 uM (binary (1 = active, 0 = inactive)); higher = active
Settings in all cases: treatment time: 24 h
A549-ACTB-RAB5A = system: A549-ACTB-RAB5A
Method in brief: (§1)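 Phenotypic activity depended on meeting both a deviation and a reproducibility criterion. The fifteen gene-edited A549, HepG2 and WPMY1 reporter lines were treated at 0.3, 1, 3 or 9 µM for 24 h, four wells each, then imaged live with features normalised to solvent control wells. Deviation required ≥3 of 4 wells past the 95th percentile of control Euclidean distances, and reproducibility a median replicate Pearson correlation above the 95th percentile of non-replicates.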

A549-CANX-COX4 = system: A549-CANX-COX4
Method in brief: as §1

A549-GM130-SQSTM1 = system: A549-GM130-SQSTM1
Method in brief: as §1

A549-TP53BP1-CLTA = system: A549-TP53BP1-CLTA
Method in brief: as §1

A549-TUBA1B-RELA = system: A549-TUBA1B-RELA
Method in brief: as §1

HepG2-ACTB-RAB5A = system: HepG2-ACTB-RAB5A
Method in brief: as §1

HepG2-CANX-COX4 = system: HepG2-CANX-COX4
Method in brief: as §1

HepG2-GM130-SQSTM1 = system: HepG2-GM130-SQSTM1
Method in brief: as §1

HepG2-TP53BP1-CLTA = system: HepG2-TP53BP1-CLTA
Method in brief: as §1

HepG2-TUBA1B-RELA = system: HepG2-TUBA1B-RELA
Method in brief: as §1

WPMY1-ACTB-RAB5A = system: WPMY1-ACTB-RAB5A
Method in brief: as §1

WPMY1-CANX-COX4 = system: WPMY1-CANX-COX4
Method in brief: as §1

WPMY1-GM130-SQSTM1 = system: WPMY1-GM130-SQSTM1
Method in brief: as §1

WPMY1-TP53BP1-CLTA = system: WPMY1-TP53BP1-CLTA
Method in brief: as §1

WPMY1-TUBA1B-RELA = system: WPMY1-TUBA1B-RELA
Method in brief: as §1

Measured: phenotypically active

CC1CCC(C(C)C)C(O)C1 [L-menthol]
inactive: A549-ACTB-RAB5A 0 | A549-CANX-COX4 0 | A549-GM130-SQSTM1 0 | A549-TP53BP1-CLTA 0 | A549-TUBA1B-RELA 0 | HepG2-ACTB-RAB5A 0 | HepG2-CANX-COX4 0 | HepG2-GM130-SQSTM1 0 | HepG2-TP53BP1-CLTA 0 | HepG2-TUBA1B-RELA 0 | WPMY1-ACTB-RAB5A 0 | WPMY1-CANX-COX4 0 | WPMY1-GM130-SQSTM1 0 | WPMY1-TP53BP1-CLTA 0 | WPMY1-TUBA1B-RELA 0

CNC(=O)COC(=O)N1CCC(CCc2ccc(Cl)cc2)CC1
inactive: A549-ACTB-RAB5A 0 | A549-CANX-COX4 0 | A549-GM130-SQSTM1 0 | A549-TP53BP1-CLTA 0 | A549-TUBA1B-RELA 0 | HepG2-ACTB-RAB5A 0 | HepG2-CANX-COX4 0 | HepG2-GM130-SQSTM1 0 | HepG2-TP53BP1-CLTA 0 | HepG2-TUBA1B-RELA 0 | WPMY1-ACTB-RAB5A 0 | WPMY1-CANX-COX4 0 | WPMY1-GM130-SQSTM1 0 | WPMY1-TP53BP1-CLTA 0 | WPMY1-TUBA1B-RELA 0

C[C@]12CC[C@@H]3c4ccc(O)cc4CC[C@H]3[C@@H]1CC[C@@H]2O [estradiol]
inactive: A549-ACTB-RAB5A 0 | A549-CANX-COX4 0 | A549-GM130-SQSTM1 0 | A549-TP53BP1-CLTA 0 | A549-TUBA1B-RELA 0 | HepG2-ACTB-RAB5A 0 | HepG2-CANX-COX4 0 | HepG2-GM130-SQSTM1 0 | HepG2-TP53BP1-CLTA 0 | HepG2-TUBA1B-RELA 0 | WPMY1-ACTB-RAB5A 0 | WPMY1-CANX-COX4 0 | WPMY1-GM130-SQSTM1 0 | WPMY1-TP53BP1-CLTA 0 | WPMY1-TUBA1B-RELA 0

CCOC(=O)[C@H](CCc1ccccc1)N[C@@H](C)C(=O)N1Cc2ccccc2C[C@H]1C(=O)O [quinapril]
inactive: A549-ACTB-RAB5A 0 | A549-CANX-COX4 0 | A549-GM130-SQSTM1 0 | A549-TP53BP1-CLTA 0 | A549-TUBA1B-RELA 0 | HepG2-ACTB-RAB5A 0 | HepG2-CANX-COX4 0 | HepG2-GM130-SQSTM1 0 | HepG2-TP53BP1-CLTA 0 | HepG2-TUBA1B-RELA 0 | WPMY1-ACTB-RAB5A 0 | WPMY1-CANX-COX4 0 | WPMY1-GM130-SQSTM1 0 | WPMY1-TP53BP1-CLTA 0 | WPMY1-TUBA1B-RELA 0

C#C[C@]1(O)CC[C@H]2[C@@H]3CCc4cc(OC5CCCC5)ccc4[C@H]3CC[C@@]21C [quinestrol]
inactive: A549-ACTB-RAB5A 0 | A549-CANX-COX4 0 | A549-GM130-SQSTM1 0 | A549-TP53BP1-CLTA 0 | A549-TUBA1B-RELA 0 | HepG2-ACTB-RAB5A 0 | HepG2-CANX-COX4 0 | HepG2-GM130-SQSTM1 0 | HepG2-TP53BP1-CLTA 0 | HepG2-TUBA1B-RELA 0 | WPMY1-ACTB-RAB5A 0 | WPMY1-CANX-COX4 0 | WPMY1-GM130-SQSTM1 0 | WPMY1-TP53BP1-CLTA 0 | WPMY1-TUBA1B-RELA 0

Cn1c(=O)c2[nH]cnc2n(C)c1=O [Aminophylline]
inactive: A549-ACTB-RAB5A 0 | A549-CANX-COX4 0 | A549-GM130-SQSTM1 0 | A549-TP53BP1-CLTA 0 | A549-TUBA1B-RELA 0 | HepG2-ACTB-RAB5A 0 | HepG2-CANX-COX4 0 | HepG2-GM130-SQSTM1 0 | HepG2-TP53BP1-CLTA 0 | HepG2-TUBA1B-RELA 0 | WPMY1-ACTB-RAB5A 0 | WPMY1-CANX-COX4 0 | WPMY1-GM130-SQSTM1 0 | WPMY1-TP53BP1-CLTA 0 | WPMY1-TUBA1B-RELA 0

O=C(Nc1cccnc1)c1cc(-c2ccnc(F)c2)ccc1OCc1ccccc1
inactive: A549-ACTB-RAB5A 0 | A549-CANX-COX4 0 | A549-GM130-SQSTM1 0 | A549-TP53BP1-CLTA 0 | A549-TUBA1B-RELA 0 | HepG2-ACTB-RAB5A 0 | HepG2-CANX-COX4 0 | HepG2-GM130-SQSTM1 0 | HepG2-TP53BP1-CLTA 0 | HepG2-TUBA1B-RELA 0 | WPMY1-ACTB-RAB5A 0 | WPMY1-CANX-COX4 0 | WPMY1-GM130-SQSTM1 0 | WPMY1-TP53BP1-CLTA 0 | WPMY1-TUBA1B-RELA 0

Cc1cc(O)cc2c1C(=O)Oc1cc3c(c(O)c1O2)C(=O)OC3 [Variolaric acid]
inactive: A549-ACTB-RAB5A 0 | A549-CANX-COX4 0 | A549-GM130-SQSTM1 0 | A549-TP53BP1-CLTA 0 | A549-TUBA1B-RELA 0 | HepG2-ACTB-RAB5A 0 | HepG2-CANX-COX4 0 | HepG2-GM130-SQSTM1 0 | HepG2-TP53BP1-CLTA 0 | HepG2-TUBA1B-RELA 0 | WPMY1-ACTB-RAB5A 0 | WPMY1-CANX-COX4 0 | WPMY1-GM130-SQSTM1 0 | WPMY1-TP53BP1-CLTA 0 | WPMY1-TUBA1B-RELA 0

NCCC(=O)NCCc1c[nH]cn1 [Carcinine]
inactive: A549-ACTB-RAB5A 0 | A549-CANX-COX4 0 | A549-GM130-SQSTM1 0 | A549-TP53BP1-CLTA 0 | A549-TUBA1B-RELA 0 | HepG2-ACTB-RAB5A 0 | HepG2-CANX-COX4 0 | HepG2-GM130-SQSTM1 0 | HepG2-TP53BP1-CLTA 0 | HepG2-TUBA1B-RELA 0 | WPMY1-ACTB-RAB5A 0 | WPMY1-CANX-COX4 0 | WPMY1-GM130-SQSTM1 0 | WPMY1-TP53BP1-CLTA 0 | WPMY1-TUBA1B-RELA 0

CC(C)(C)NS(=O)(=O)c1cncc(-c2cc(F)c3nc(N)nn3c2)c1
inactive: A549-ACTB-RAB5A 0 | A549-CANX-COX4 0 | A549-GM130-SQSTM1 0 | A549-TP53BP1-CLTA 0 | A549-TUBA1B-RELA 0 | HepG2-ACTB-RAB5A 0 | HepG2-CANX-COX4 0 | HepG2-GM130-SQSTM1 0 | HepG2-TP53BP1-CLTA 0 | HepG2-TUBA1B-RELA 0 | WPMY1-ACTB-RAB5A 0 | WPMY1-CANX-COX4 0 | WPMY1-GM130-SQSTM1 0 | WPMY1-TP53BP1-CLTA 0 | WPMY1-TUBA1B-RELA 0

C#C[C@]1(O)CC[C@H]2[C@@H]3CCc4cc(OC)ccc4[C@H]3CC[C@@]21C [mestranol]
inactive: A549-ACTB-RAB5A 0 | A549-CANX-COX4 0 | A549-GM130-SQSTM1 0 | A549-TP53BP1-CLTA 0 | A549-TUBA1B-RELA 0 | HepG2-ACTB-RAB5A 0 | HepG2-CANX-COX4 0 | HepG2-GM130-SQSTM1 0 | HepG2-TP53BP1-CLTA 0 | HepG2-TUBA1B-RELA 0 | WPMY1-ACTB-RAB5A 0 | WPMY1-CANX-COX4 0 | WPMY1-GM130-SQSTM1 0 | WPMY1-TP53BP1-CLTA 0 | WPMY1-TUBA1B-RELA 0

COC(=O)C(Cc1ccc(OCCn2c(=O)sc3cc(C(=O)c4ccccc4)ccc32)cc1)C(=O)OC
inactive: A549-ACTB-RAB5A 0 | A549-CANX-COX4 0 | A549-GM130-SQSTM1 0 | A549-TP53BP1-CLTA 0 | A549-TUBA1B-RELA 0 | HepG2-ACTB-RAB5A 0 | HepG2-CANX-COX4 0 | HepG2-GM130-SQSTM1 0 | HepG2-TP53BP1-CLTA 0 | HepG2-TUBA1B-RELA 0 | WPMY1-ACTB-RAB5A 0 | WPMY1-CANX-COX4 0 | WPMY1-GM130-SQSTM1 0 | WPMY1-TP53BP1-CLTA 0 | WPMY1-TUBA1B-RELA 0

CC(C)(C#N)c1cc(Cn2cncn2)cc(C(C)(C)C#N)c1 [Anastrozole]
inactive: A549-ACTB-RAB5A 0 | A549-CANX-COX4 0 | A549-GM130-SQSTM1 0 | A549-TP53BP1-CLTA 0 | A549-TUBA1B-RELA 0 | HepG2-ACTB-RAB5A 0 | HepG2-CANX-COX4 0 | HepG2-GM130-SQSTM1 0 | HepG2-TP53BP1-CLTA 0 | HepG2-TUBA1B-RELA 0 | WPMY1-ACTB-RAB5A 0 | WPMY1-CANX-COX4 0 | WPMY1-GM130-SQSTM1 0 | WPMY1-TP53BP1-CLTA 0 | WPMY1-TUBA1B-RELA 0
